# Measured values published in PubChem BioAssay AID449762 (Southern Research Specialized Biocontainment Screening …, 2010).
# In all, about 330,000 compounds went through this assay and about 1,900 (0.58%) were called active. Roughly 4% stayed inconclusive and do not appear here. Not all results are given here. Entries with a potency or affinity are not part of this list. A number with no mark means an inactive call. Cut-off read from the data, not from the text of the source: inconclusive = inhibition above about 70% without an active follow-up result; inactive = below that.
# Assay: M. tuberculosis growth inhibition, HTS (AID 449762);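 note: bacterial growth assessed after seven days of incubation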
# Details: M. tuberculosis H37Rv growth inhibition, 7H9 media; at 25 µM; hits give high values
row,SMILES,inhibition
1,CCn1ncc(/C=N/O)c1C,-7.24%
2,CCOC(=O)C1(CCOc2ccccc2)CCN(Cc2cccc(O)c2)CC1,3.57%
3,CCOC(=O)C1(CCOc2ccccc2)CCN(Cc2cccc(OC)c2)CC1,8.09%
4,Cc1ccc(OCC(=O)N(C)CC(=O)Nc2ccc(F)c(F)c2F)cc1,4.12%
5,Cc1ccc(S(=O)(=O)N2CCN(C3CC4CCC3C4)CC2)cc1 (configuration not stated),-2.36%
6,O=C(CCNS(=O)(=O)c1ccccc1)N1CCN(C(c2ccccc2)c2ccccc2)CC1,4.06%
7,CCOc1ccc(-c2cc(CCCC(=O)NCCCOC)no2)cc1,-1.18%
8,CCOc1ccc(-c2cc(CCCC(=O)NCCc3ccccc3)no2)cc1,-2.4%
9,CCn1c2c(c3cc(OCC(C)C)ccc31)CCCC2=O,-1.76%
10,COc1ccc(NC(=O)CS(=O)(=O)c2cn(CC(=O)N3CCOCC3)c3ccccc23)cc1OC,-16%
11,O=S1(=O)N=C(SCCO)c2ccccc21,8.5%
12,Cc1ccc(SC2=C(Sc3ccc(C)cc3)C(=O)c3ccccc3C2=O)cc1,-5.39%
13,COc1cc(C(=O)OCC(=O)Nc2ccccc2C(=O)NC2CC2)c([N+](=O)[O-])cc1OC,-0.465%
14,COc1cccc(C2C(C#N)=C(N)OC(C(C)(C)C)=C2C#N)c1 (configuration not stated),-2.5%
15,COC(=O)c1c(NC(=S)Nc2ccc(C(=O)N3CCOCC3)cc2)sc2c1CCC2,-7.13%
16,CN(C)CCNC(=O)c1ccc2c(=O)n(Cc3ccc(Cl)cc3)c(=S)[nH]c2c1,2.11%
17,O=C(NCCN1CCCC1)c1ccc(Cn2c(=S)[nH]c3ccc(Br)cc3c2=O)cc1,64.3%
18,C/C(=N/NC(=O)c1cc(C)[nH]n1)c1ccncc1,0.52%
19,CC1CCN(C(=O)C2CCCCN2S(=O)(=O)c2cccc([N+](=O)[O-])c2)CC1 (configuration not stated),0.51%

row,SMILES,inhibition
1,COC(=O)c1[nH]c2ccccc2c1NC(=O)C(C)N1CCN(C(=O)c2ccco2)CC1 (configuration not stated),-9.02%
2,CCOC(=O)c1sc(NC(=O)c2cc(-c3ccc(C)cc3)nc3ccccc23)c(C#N)c1C,1.87%
3,COc1cccc(NS(=O)(=O)c2c(C)n(C)c(=O)n(C)c2=O)c1,-4.03%
4,Cc1ccc(C)c(N2CCN(S(=O)(=O)c3ccc(-c4cc(C)no4)s3)CC2)c1,6.24%
5,Cc1nn(-c2ccc([N+](=O)[O-])cc2)c2c1C(c1cccc(Br)c1)N1C(=N2)C(=O)Nc2ccccc21 (configuration not stated),15.9%
6,Cc1nn(-c2ccc([N+](=O)[O-])cc2)c2c1C(c1ccc(OC(F)F)cc1)N1C(=N2)C(=O)Nc2ccccc21 (configuration not stated),65.4%
7,Cc1cc(C(=O)NCC(=O)OCC(=O)Nc2ccc(OC(F)F)cc2)ccc1[N+](=O)[O-],-2.28%
8,CC(C)NC(=O)[C@@H]1CSC2c3ccccc3C(=O)N21 (some centres not stated),-1.97%
9,O=C(C[C@@H]1C/C=C\CCCC(=O)OC[C@@H]2CCCN2C1=O)N[C@H](CO)Cc1ccccc1,7.5%
10,Cc1cc(SCC(=O)NCCN2C(=O)CSC2=O)nc2c(C)cccc12,4.1%
11,Cc1cccc(NC(=O)c2cc3c(s2)-c2c(C)cccc2OC3)n1,0.14%
12,Cc1cccc2c1-c1sc(C(=O)Nc3cccc([N+](=O)[O-])c3C)cc1CO2,-9.42%
13,Cc1cccc(OCCCC(=O)Nc2nccs2)c1C,8.02%
14,O=C(c1sccc1-c1ccccc1)N1CCN(S(=O)(=O)c2ccccc2)CC1,-22.5%
15,COCCNc1nc(SCC(=O)N2CCN(c3ccccc3OC)CC2)nc2ccccc12,-10.5%
16,COc1ccc2c3n([n+]([O-])c2c1)CCN=C3c1ccc(C)cc1,17%
17,[O-][n+]1c2ccccc2c2n1CCN=C2c1ccc(Cl)cc1,0.84%
18,O=C(O)c1ccc(Cn2ccc3ccccc32)o1,2%
19,CC(=O)C1=C(C)NC(SCC(=O)c2ccc(Cl)cc2)=C(C#N)C1c1ccco1 (configuration not stated),2.1%

row,SMILES,inhibition
1,CCOc1ccccc1NC(=O)CSC1=C(C#N)C(c2ccco2)C(C(=O)Nc2nc3ccccc3s2)=C(C)N1 (configuration not stated),49.6%
2,CC1=C(C(=O)Nc2ccccc2)C(c2ccco2)C(C#N)=C(SCC(=O)Nc2cccc(C)c2C)N1 (configuration not stated),-1.31%
3,CC(=O)C1=C(C)NC(SCC(N)=O)=C(C#N)C1c1ccco1 (configuration not stated),-6.56%
4,CCOc1ccccc1CN1CCN(CC2CC2)CC1CCO (configuration not stated),-1.16%
5,COCCCNC(=O)CC(NCCCOC)C(=O)O (configuration not stated),0.77%
6,COC(=O)c1ccc(NS(=O)(=O)N(C)C)cc1,-1.07%
7,Cc1ccc(C(=O)N(CCC2=CCCCC2)c2c(N)n(Cc3ccccc3)c(=O)[nH]c2=O)o1,6.47%
8,Nc1c(N(CCC2=CCCCC2)C(=O)c2ccco2)c(=O)[nH]c(=O)n1Cc1ccccc1,9.03%
9,CS(=O)(=O)c1ccc(Cl)c(NC(=O)COC(=O)CCN=C2NS(=O)(=O)c3ccccc32)c1,-3.06%
10,O=C(CCl)NN1C(=O)NC(c2ccccc2)(c2ccccc2)C1=O,2.88%
11,Cc1ccc(S(=O)(=O)NCC(=O)OCc2cc(=O)oc3cc(C)ccc23)cc1,-1.73%
12,O=C(NC(=S)Nc1ccc2[nH]c(=O)[nH]c2c1)c1ccccc1F,-4.55%
13,Brc1ccc2c(c1)C(C1=NCCN1)c1ccccc1CS2 (configuration not stated),0.75%
14,Clc1ccc2c(c1)C(OC1CN3CCC1CC3)c1ccccc1CS2 (configuration not stated),9.17%
15,NC(=S)N/N=C/c1c(O)ccc2ccccc12,-0.33%
16,CN(C)/N=C/c1c(O)ccc2ccccc12,27.8%
17,CCCN(CCC)C(=O)c1ccc2nc(-c3ccc(OC)c(OC)c3)c(-c3ccc(OC)c(OC)c3)nc2c1,-2.59%
18,CC1CCCN(C(=O)Cc2cccc3ccccc23)C1 (configuration not stated),7.05%
19,CCN(c1ccccc1)S(=O)(=O)c1cccc(C(=O)Nc2ccc(C)cn2)c1,-11.7%
